# Inconclusive results are not listed. Where a call stands in place of a potency, no number is given. Calls of active or inactive are those of the source. Calls follow the shape of the dose curve; as a rule, active = well fitted inhibition curve with a large enough effect in the repeat runs; inconclusive = weak or mixed curves; inactive = no such curve, though single readings can be large or run the other way.
# Molecular target: Cytochrome P450 2C19 (Homo sapiens) (UniProt P33261)
# Experiment: Cytochrome P450 Family 2 Subfamily C Member 19 (CYP2C19) small molecule antagonists: luciferase reporter qHTS assay (AID 1671197); also: nearly all actives have a fitted effect of over 65% in size
# Conditions: P450-Glo CYP2C19 enzyme, luciferin luminescence, 1 h; series mostly up to 115 µM
# How it was run: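 Relative luminescence units recorded 20 min after the detection reagent stopped a 1 h, 37C CYP2C19 reaction on proluciferin substrate, which was started by NADPH regeneration following 10 min room-temperature compound preincubation; ketoconazole positive control.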
# Potency is read from the fitted curve at half-maximal effect.
# Chain of Cytochrome P450 2C19 (Homo sapiens) (P33261 whole entry, looked up): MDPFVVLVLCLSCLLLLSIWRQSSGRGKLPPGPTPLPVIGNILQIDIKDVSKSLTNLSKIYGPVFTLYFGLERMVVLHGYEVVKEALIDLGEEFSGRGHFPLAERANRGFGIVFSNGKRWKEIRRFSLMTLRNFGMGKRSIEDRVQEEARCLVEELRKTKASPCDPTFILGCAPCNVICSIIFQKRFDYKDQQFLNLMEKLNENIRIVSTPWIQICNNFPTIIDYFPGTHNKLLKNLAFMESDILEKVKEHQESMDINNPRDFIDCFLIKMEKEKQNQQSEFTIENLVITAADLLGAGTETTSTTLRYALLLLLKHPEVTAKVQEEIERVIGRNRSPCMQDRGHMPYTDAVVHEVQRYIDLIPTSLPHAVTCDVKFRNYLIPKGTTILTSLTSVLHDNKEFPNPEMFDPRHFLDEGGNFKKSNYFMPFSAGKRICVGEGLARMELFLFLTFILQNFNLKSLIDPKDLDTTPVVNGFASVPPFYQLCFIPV
row,Compound,Potency
1,NC1CCN(c2nc3c(cc2F)c(=O)c(C(=O)O)cn3-c2ccc(F)cc2F)C1 (stereo not drawn),inactive
2,OCCC1CCCCN1 (stereo not drawn),inactive
3,COc1cc(C(C)(C)C)c(O)c(C(C)(C)C)c1,35.6 µM (active)
4,COC(=O)C(C)=O,71.3 µM (active)
5,Cc1ccc(C(N)=O)cc1N,44.8 µM (active)
6,O=C1CCCCCO1,inactive
7,Cn1c(=O)c2c(ncn2CC(O)CO)n(C)c1=O (stereo not drawn),inactive
8,O=C(Cl)c1ccc([N+](=O)[O-])cc1,inactive
9,CCCCc1cc2ccccc2c(OCCN(C)C)n1,inactive
10,CCCCCC/C=C/C=O,71 µM (active)
11,CCOC(=O)CC(C)C,inactive
12,CC(=O)CC(=O)c1ccccc1,31.9 µM (active)
13,C=Cc1c(C)c2cc3[nH]c(cc4nc(cc5nc(cc1[nH]2)C(C)=C5CCC(=O)O)C(CCC(=O)O)=C4C)c(C)c3C=C,inactive
14,CN1CCC(=C2c3ccccc3CCc3sccc32)CC1,8.71 µM (active)
15,CCCCCOC(=O)COc1cc(N2C(=O)C3=C(CCCC3)C2=O)c(F)cc1Cl,25.2 µM (active)
16,CC[C@H](C)[C@@H](C(=O)O)n1sc2ccccc2c1=O,inactive
17,NC(=S)N/N=C/c1cccnc1,inactive
18,CC(=O)N(O)CCCCCNC(=O)CCC(=O)N(O)CCCCCNC(=O)CCC(=O)N(O)CCCCCN,inactive
19,O=C(NN1CCCC1)NS(=O)(=O)c1ccc(Cl)cc1,inactive
20,Cc1ccc(C)o1,inactive
21,C=C(C)C(=O)OCCOc1ccccc1,31.7 µM (active)
22,CCCC(=O)OCC,inactive
23,CC/C(=C\C(=N/O)C(N)=O)C(C)[N+](=O)[O-] (stereo not drawn),inactive

# — PubChem BioAssay (Tox21)
